Only some compounds are listed: those with a hit (about 3.2% of all), similar ones and a draw of the others.
VACV mCherry inh: vaccinia inhibition (mCherry reporter); AID 720579; Vaccinia virus mCherry reporter infection, fluorescence; hit rate 0.63% among 310,000; Potency, µM (top dose mostly 36.5 µM), most hits filed as inhibitors; calls by dose curve; tested in A549 cells; note: nearly all actives have a fitted effect of over 35% in size
MARV entry inh: inhibitors of Marburg virus binding or cell entry | Marburg virus pseudotyped entry inhibition, cell reporter | Potency, µM (series often up to 37.8 µM), usual class: inhibitors | hit rate 1.8% among 300,000 | AID 540276; calls by dose curve; tested in HEK293 cells
FMDV antiviral: foot and mouth disease virus antiviral activity; FMDV antiviral cell-based qHTS; Potency, µM (doses to about 57.9 µM), usual class: inhibitors; hit rate 1.2% among 410,000; AID 1159524; calls by dose curve; tested in HEK293T cells; note: read-out not given here; nearly all actives have a fitted effect of over 45% in size
VACV Venus inh: vaccinia inhibition (Venus reporter). hit rate 0.46% among 330,000. AID 720580. Vaccinia virus Venus reporter expression, fluorescence. Potency, µM (series often up to 36.5 µM), most hits filed as inhibitors; calls by dose curve; tested in A549 cells; note: nearly all actives have a fitted effect of over 30% in size
Lassa entry inh: blocks Lassa virus binding to or entry into cells; AID 540256; Lassa virus pseudotype entry inhibition, cell reporter; Potency, µM (titrated, usually from 37.9 µM), usual class: inhibitors; hit rate 1.2% among 300,000; calls by dose curve; tested in HEK293 cells; note: nearly all actives have a fitted effect of over 50% in size
Hits are given with their value; n = inactive; u = inconclusive; x = no result given.

SMILES | VACV mCherry inh | MARV entry inh | FMDV antiviral | VACV Venus inh | Lassa entry inh
N/C(=N\OC(=O)c1cc(Cl)ccc1Cl)c1ccccn1 | x | 4.11µM | n | x | 6.51µM
COc1cc2sc(-c3ccccc3OC)c(-c3ccc(OCCN4CCCCC4)cc3)c2cc1OC | n | x | u | u | x
Cc1ccc(S(=O)(=O)CCSc2n[nH]c(=O)n2-c2ccccc2)cc1 | 2µM | n | n | 2µM | n
Cc1ccc2nc(-c3ccccc3)nn2c1 | n | 8.9µM | 11µM | n | 1.1µM
Cc1cc(C)n(-c2cc(N3CCN(C(=O)c4cccc(Br)c4)CC3)ccc2[N+](=O)[O-])n1 | n | u | 14.1µM | u | n
CN(C(=O)COn1nnc2ccc(S(=O)(=O)N3CCOCC3)cc21)c1ccccc1 | n | n | n | n | u
c1ccc2c(-c3cncc4ccccc34)cncc2c1 | n | 13µM | n | n | u
Nc1[nH]n2c(=O)cc(-c3ccccc3)nc2c1N=Nc1ccc(S(N)(=O)=O)cc1 | n | n | n | n | n
CC(C)(C)c1nnc2sc(SCC(=O)c3ccccc3)nn2c1=O | x | n | n | n | n
Oc1ccc(/C=N/NC(=S)NCc2ccco2)cc1 | x | n | n | n | u
COc1ccccc1C=CC(=O)C=Cc1ccccc1OC | u | u | u | u | 4.5µM
C[C@@H]1CN([C@@H](C)CO)C(=O)Cc2cc(NC(=O)Nc3ccc(C(F)(F)F)cc3)ccc2O[C@@H]1CN(C)S(=O)(=O)c1ccc(Cl)cc1 | u | x | u | 11µM | x
Cc1ccc(CSCC(=O)N/N=C/c2ccc(OCC(=O)Nc3ccc(C)cc3)cc2)cc1 | n | n | u | n | u
CCOc1cc(C(=O)Nc2ccc3c4c(cccc24)C(=O)N3CC)cc(OCC)c1OCC | x | 18µM | u | x | n
Cc1ccc(S(=O)(=O)N2CCN(C(C(=O)Nc3ccc(F)cc3)c3ccccc3)CC2)cc1 (stereo not given) | n | u | n | n | 6.3µM
CCN1CCN(c2ccc(S(=O)(=O)N3CCCCC3)cc2NC(=O)/C=C/c2ccc(OC(F)F)cc2)CC1 | u | u | n | u | 6.3µM
N#CCC(=O)N/N=C/c1ccc(Cl)cc1 | n | n | n | n | n
C[C@H](CO)N1C[C@H](C)[C@@H](CN(C)CC2CCCCC2)Oc2c(NC(=O)Cc3ccccc3)cccc2C1=O | u | x | n | 10µM | x
Cc1sc2ncnc(N3CCC(C(=O)NNC(=O)COc4cccc(C(F)(F)F)c4)CC3)c2c1C | n | n | 25.1µM | n | n
O=C(c1cc(-c2ccc(Cl)c(Cl)c2)on1)N1CCOCC1 | n | u | n | n | u
OC(Br)C(O)C(O)N1CCCc2ccccc21 (stereo not given) | n | x | x | n | x
CCN(CC)C(=O)c1ccc2c3c(cccc13)C(=O)N(CCc1ccc(OC)c(OC)c1)C2=O | u | u | 32µM | u | u
O=C1/C(=C/c2cccc([N+](=O)[O-])c2)CCc2ccccc21 | n | u | n | n | n
C[C@H](CO)N1C[C@H](C)[C@@H](CN(C)S(=O)(=O)c2ccc(F)cc2)Oc2ccc(NC(=O)Nc3ccccc3)cc2C1=O | n | x | n | n | x
COc1cccc(-c2cc(C(=O)Nc3cc(C)n(Cc4ccc(Cl)cc4)n3)no2)c1 | x | u | u | x | n
SMILES | VACV mCherry inh | MARV entry inh | FMDV antiviral | VACV Venus inh | Lassa entry inh
O=C(c1ccc([N+](=O)[O-])s1)N1CCCc2ccccc21 | 10µM | u | n | u | u
Nc1nc(N)c2nc(CNc3ccc(C(=O)N[C@H](CCC(=O)O)C(=O)O)cc3)cnc2n1 | x | n | x | x | x
COc1ccccc1-c1ccc2ncnc(NCCNC(C)=O)c2c1 | x | x | n | x | x
CC(C)(C)C(=O)Nc1cccc(-c2nc3ccccc3c(=O)o2)c1 | n | n | x | n | u
CC(C)Cn1c(N)c(C(=O)COC(=O)CC23CC4CC(CC(C4)C2)C3)c(=O)n(C)c1=O | x | 8.91µM | 12.6µM | u | 1.78µM
O=C(NCCN1Cc2ccccc2OC(c2ccccc2F)C1)c1ccco1 (stereo not given) | n | x | n | n | x
COC(=O)c1ccc(-c2nc3cc(Cl)c(N)cc3s2)cc1 | n | 0.501µM | 10µM | n | u
c1nc(NC2CCNCC2)c2cc(-c3ccoc3)ccc2n1 | x | x | n | x | x
Cn1nnnc1Sc1ncnc2scc(-c3ccccc3Cl)c12 | x | x | n | x | x
O=c1[nH]c(=O)n(Cc2ccco2)c2c1C(C(F)(F)F)(C(F)(F)F)N=C(c1ccc(F)cc1)N2 | x | u | 4.47µM | x | u
